# PubChem BioAssay (Tox21)
# A number with no mark means an inactive call. Results filed as inconclusive are left out. Where a call stands in place of a potency, no number is given. Activity calls are given as the source filed them. Unless noted, calls come from the whole dose curve.
# Experiments:
# [1] = Nuclear factor erythroid 2-related factor 2/antioxidant responsive element (Nrf2/ARE) small molecule agonists: qHTS cell viability counter screen in human keratinocytes (AID 1919968; active = well fitted curve in the direction sought with a large enough effect in the repeat runs; an effect the other way counts as inactive or inconclusive; note: nearly all actives have a fitted effect of over 55% in size; note: potency is the fitted concentration of half-maximal effect)
# Summary of the method: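 Parallel cytotoxicity read: KeratinoSens HaCaT cells, compound treatment 23 h, viability by CellTiter-Fluor fluorescence 1 h post-reagent.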
# [2] = Nuclear factor erythroid 2-related factor 2/antioxidant responsive element (Nrf2/ARE) small molecule agonists: luciferase reporter gene qHTS assay in human keratinocytes (AID 1919969); note: nearly all actives have a fitted effect of over 35% in size; note: potency is the fitted concentration of half-maximal effect
# [3] = target: Gonadotropin-releasing hormone receptor (Homo sapiens) (UniProt P30968); test: Human gonadotropin-releasing hormone receptor (GnRHR) small molecule agonists, calcium flux assay in GnRHR-HEK293 cells (AID 1920063); note: nearly all actives have a fitted effect of over 35% in size
# Summary of the method: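 Calcium flux, agonist mode, human GnRHR stably integrated in HEK293; dye 1 h at 37 C before compound; Ex/Em=480/540 kinetic read, 3 min; 15 concentrations, triplicate.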
# [4] = target: KiSS-1 receptor (Homo sapiens) (UniProt Q969F8); test: Human kisspeptin (KISS1R) small molecule agonists, calcium flux assay in KISS1R-HEK293 cells (AID 1920064; active = well fitted curve in the direction sought with a large enough effect in the repeat runs; an effect the other way counts as inactive or inconclusive)
# Summary of the method: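 Triplicate 15-concentration series were applied to dye-loaded human KISS1R HEK293 cells, and agonist-evoked calcium fluorescence was captured for 3 min.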
# [5] = G protein-coupled receptor (GPCR) small molecule agonists, calcium flux assay: HEK293 wild type cell line counter screen (AID 1920065)
# Summary of the method: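 Non-specific calcium responders were flagged by adding DMSO-dissolved compounds to dye-loaded cells and reading 480/540 nm fluorescence each second for 3 min; ATP served as positive control.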
# [6] = p53 small molecule agonists, cell-based qHTS assay with human liver microsomes: qHTS cell viability counter screen (AID 1963579); note: nearly all actives have a fitted effect of over 45% in size
# Summary of the method: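 Viability of p53RE-bla cells is measured as CellTiter-Glo luminescence following a 16 h, 37 C incubation with compound, liver microsomes from human donors and NADPH.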
# [7] = p53 small molecule agonists, cell-based qHTS assay with rat liver microsomes: qHTS cell viability counter screen (AID 1963580); note: nearly all actives have a fitted effect of over 45% in size
# Summary of the method: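 Cytotoxicity counter screen: intracellular ATP measured by CellTiter-Glo luminescence in the same wells as the beta-lactamase reporter read, on HCT-116 p53RE-bla cells exposed 16 h at 37 C to compounds with rat liver microsomes and NADPH, each 0.5 mg/mL final.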
# [8] = p53 small molecule agonists, cell-based qHTS assay: qHTS cell viability counter screen (AID 1963581); note: nearly all actives have a fitted effect of over 45% in size
# Summary of the method: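 Multiplexed with the reporter read, a CellTiter-Glo step (30 min, room temperature) gauges ATP-based viability of HCT-116 p53RE-bla cells after 16 h compound incubation at 37 C.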
# [9] = target: 5-hydroxytryptamine receptor 2A (Homo sapiens) (UniProt P28223); test: 5-hydroxytryptamine receptor 2A (HTR2A) small molecule antagonists, cell-based qHTS assay (AID 1963586); note: nearly all actives have a fitted effect of over 45% in size; note: potency is the fitted concentration of half-maximal effect
# Summary of the method: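 CHO cells stably expressing human HTR2A were plated for 18 h at 37 C, then loaded with calcium dye for 1 h. Compounds were preincubated 5 min at room temperature before DOI (4 nM solution) was added. Kinetic fluorescence was read for 3 min.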
# [10] = target: 5-hydroxytryptamine receptor 2A (Homo sapiens) (UniProt P28223); test: 5-hydroxytryptamine receptor 2A (HTR2A) small molecule agonists, cell-based qHTS assay (AID 1963587); note: nearly all actives have a fitted effect of over 30% in size
# Summary of the method: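 CHO cells stably expressing human HTR2A, plated 18 h, loaded with calcium dye 1 h at 37 C. Agonist mode: compounds added and intracellular calcium fluorescence recorded kinetically for 2 min at 1 sec intervals.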
# [11] = target: Muscarinic acetylcholine receptor M1 (Homo sapiens) (UniProt P11229); test: Cholinergic receptor muscarinic 1 (CHRM1) small molecule antagonists, cell-based qHTS assay (AID 1963588); note: nearly all actives have a fitted effect of over 40% in size
# Summary of the method: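 Compounds were tested at 15 concentrations in three independent runs. Dye-loaded CHRM1-CHO cells were exposed 5 min at room temperature before stimulation by acetylcholine added at 50nM. Intracellular calcium was read kinetically on FDSS for 3 min.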
# [12] = target: Beta-2 adrenergic receptor (Homo sapiens) (UniProt P07550); test: Adrenergic beta2 receptor (ADRB2) small molecule antagonists, cell-based qHTS assay (AID 1963592); note: series mostly up to about 92 µM; nearly all actives have a fitted effect of over 50% in size
# Summary of the method: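 Assay format: CHO-ADRB2 cells, 18-20hr seeding at 37C/5% CO2, then compound plus 1nM isoproterenol agonist mix for 0.5hr RT. Homogeneous time-resolved fluorescence cAMP detection after 1hr, expressed as 665/615 nm ratio.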
# [13] = target: Muscarinic acetylcholine receptor M1 (Homo sapiens) (UniProt P11229); test: Cholinergic receptor muscarinic 1 (CHRM1) small molecule agonists, cell-based qHTS assay (AID 1963589); note: nearly all actives have a fitted effect of over 35% in size
# Summary of the method: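 qHTS, 15-point titration, 3 independent runs: compounds pin-transferred onto dye-loaded CHRM1-CHO cells (human M1), calcium fluorescence followed every second to detect agonism.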
# [14] = cAMP Responsive Elements (CRE) small molecule agonists, cell-based qHTS assay (AID 1963590)
# Summary of the method: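 Quantitative HTS for CRE agonists: HEK 293T CRE-bla cells, overnight plating, 3 h compound incubation at 37 C/5% CO2, then 2 h room-temperature LiveBLAzer B/G FRET substrate loading.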
# [15] = cAMP Responsive Elements (CRE) small molecule antagonists, cell-based qHTS assay (AID 1963591; active = well fitted inhibition curve with a large enough effect in the signal ratio in the repeat runs, not every such curve was filed as active; the % refers to the signal ratio)
# Summary of the method: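 Fluorescence intensity from cleaved LiveBLAzer B/G substrate (2 h, room temperature) quantified CRE-bla activity in HEK 293T cells exposed 3 h to compound with 0.25 uM final NKH477.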
# [16] = target: D(2) dopamine receptor (Homo sapiens) (UniProt P14416); test: Dopamine D2 receptor (DRD2) small molecule agonists, cell-based qHTS assay (AID 1963594); note: nearly all actives have a fitted effect of over 35% in size
# Summary of the method: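 HEK293 cells stably expressing human DRD2, pre-treated with PDE inhibitor Ro20-1724 (0.1 mM final) and compound 10 min at room temperature, then stimulated with NKH477 (200nM […]) for 30 min. cAMP read by HTRF (665/620 nm).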
# [17] = target: D(2) dopamine receptor (Homo sapiens) (UniProt P14416); test: Dopamine D2 receptor (DRD2) small molecule antagonists, cell-based qHTS assay (AID 1963595; active = well fitted inhibition curve with a large enough effect in the signal ratio in the repeat runs, with a control signal flat; the % refers to the signal ratio; note: potency is the fitted concentration of half-maximal effect)
# Summary of the method: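 HEK293 cells stably expressing DRD2, preincubated with 0.1 mM Ro20-1724 and compounds 10 min, were stimulated with 200 nM NKH477 plus 12 nM quinpirole for 30 min at room temperature; cAMP measured by HTRF (665/620 nm).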
# [18] = target: Beta-2 adrenergic receptor (Homo sapiens) (UniProt P07550); test: Adrenergic beta2 receptor (ADRB2) small molecule agonists, cell-based qHTS assay (AID 1963593);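 note: CHO cells stably overexpressing human ADRB2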
# Summary of the method: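 CHO cells stably over-expressing ADRB2 were plated overnight at 37C, then dosed with compounds plus a stimulation mix containing 100uM IBMX and 25uM Ro-20-1724 for 0.5hr at room temperature. cAMP was measured by HTRF competition, 1hr.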
# Chain of 5-hydroxytryptamine receptor 2A (Homo sapiens) (P28223 whole entry, looked up): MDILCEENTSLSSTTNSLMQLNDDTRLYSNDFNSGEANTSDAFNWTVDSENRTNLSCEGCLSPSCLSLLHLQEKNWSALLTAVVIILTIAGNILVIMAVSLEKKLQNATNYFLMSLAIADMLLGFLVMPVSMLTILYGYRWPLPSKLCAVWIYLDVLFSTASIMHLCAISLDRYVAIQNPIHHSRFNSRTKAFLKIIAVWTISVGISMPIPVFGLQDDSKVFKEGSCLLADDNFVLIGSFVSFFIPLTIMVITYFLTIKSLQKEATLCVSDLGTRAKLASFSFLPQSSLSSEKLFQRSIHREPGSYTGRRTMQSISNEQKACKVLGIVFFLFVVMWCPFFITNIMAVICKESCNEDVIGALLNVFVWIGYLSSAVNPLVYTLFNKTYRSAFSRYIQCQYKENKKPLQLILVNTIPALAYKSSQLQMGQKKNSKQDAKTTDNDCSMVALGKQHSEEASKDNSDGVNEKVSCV
# Chain of D(2) dopamine receptor (Homo sapiens) (P14416 whole entry, looked up): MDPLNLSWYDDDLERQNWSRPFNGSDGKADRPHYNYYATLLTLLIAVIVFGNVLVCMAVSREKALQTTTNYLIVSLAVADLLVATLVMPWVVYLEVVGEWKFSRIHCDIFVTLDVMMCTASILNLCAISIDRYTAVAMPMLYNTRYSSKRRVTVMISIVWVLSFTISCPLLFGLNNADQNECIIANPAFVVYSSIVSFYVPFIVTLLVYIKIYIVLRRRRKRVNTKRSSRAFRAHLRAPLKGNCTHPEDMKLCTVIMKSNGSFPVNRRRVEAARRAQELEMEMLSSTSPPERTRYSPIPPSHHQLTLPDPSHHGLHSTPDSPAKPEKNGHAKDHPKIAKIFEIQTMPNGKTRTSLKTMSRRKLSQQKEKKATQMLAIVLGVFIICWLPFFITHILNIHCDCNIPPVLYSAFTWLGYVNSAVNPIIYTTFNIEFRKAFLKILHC
# Chain of Beta-2 adrenergic receptor (Homo sapiens) (P07550 whole entry, looked up): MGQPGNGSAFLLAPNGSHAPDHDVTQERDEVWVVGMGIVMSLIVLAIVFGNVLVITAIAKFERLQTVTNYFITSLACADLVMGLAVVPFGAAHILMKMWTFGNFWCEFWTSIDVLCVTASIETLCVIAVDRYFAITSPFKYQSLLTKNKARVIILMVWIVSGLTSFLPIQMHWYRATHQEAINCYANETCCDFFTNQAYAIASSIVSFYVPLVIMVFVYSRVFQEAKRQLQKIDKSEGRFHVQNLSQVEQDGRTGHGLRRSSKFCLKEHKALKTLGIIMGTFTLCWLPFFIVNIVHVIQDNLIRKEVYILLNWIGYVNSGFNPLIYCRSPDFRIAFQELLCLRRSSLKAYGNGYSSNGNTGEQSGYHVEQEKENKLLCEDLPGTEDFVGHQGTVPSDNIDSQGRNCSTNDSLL
# Chain of Gonadotropin-releasing hormone receptor (Homo sapiens) (P30968 whole entry, looked up): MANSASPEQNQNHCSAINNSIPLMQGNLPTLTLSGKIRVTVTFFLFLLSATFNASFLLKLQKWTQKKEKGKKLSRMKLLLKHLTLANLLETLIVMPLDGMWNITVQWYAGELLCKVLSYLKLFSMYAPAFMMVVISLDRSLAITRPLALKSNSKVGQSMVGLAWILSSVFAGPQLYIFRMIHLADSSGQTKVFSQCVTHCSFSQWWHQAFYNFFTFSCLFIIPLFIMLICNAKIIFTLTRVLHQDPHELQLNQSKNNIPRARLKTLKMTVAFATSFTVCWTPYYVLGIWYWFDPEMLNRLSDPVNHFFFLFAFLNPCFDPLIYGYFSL
# Chain of KiSS-1 receptor (Homo sapiens) (Q969F8 whole entry, looked up): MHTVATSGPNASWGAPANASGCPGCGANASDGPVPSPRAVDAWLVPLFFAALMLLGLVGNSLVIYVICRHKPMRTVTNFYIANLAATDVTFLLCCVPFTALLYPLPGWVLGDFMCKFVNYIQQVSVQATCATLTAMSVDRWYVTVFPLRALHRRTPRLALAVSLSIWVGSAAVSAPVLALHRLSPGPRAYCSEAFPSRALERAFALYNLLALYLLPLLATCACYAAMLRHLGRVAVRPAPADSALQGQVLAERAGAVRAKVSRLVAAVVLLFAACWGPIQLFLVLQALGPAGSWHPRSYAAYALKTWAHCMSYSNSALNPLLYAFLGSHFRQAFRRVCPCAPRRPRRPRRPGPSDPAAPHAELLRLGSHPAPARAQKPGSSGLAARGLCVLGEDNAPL
# Chain of Muscarinic acetylcholine receptor M1 (Homo sapiens) (P11229 whole entry, looked up): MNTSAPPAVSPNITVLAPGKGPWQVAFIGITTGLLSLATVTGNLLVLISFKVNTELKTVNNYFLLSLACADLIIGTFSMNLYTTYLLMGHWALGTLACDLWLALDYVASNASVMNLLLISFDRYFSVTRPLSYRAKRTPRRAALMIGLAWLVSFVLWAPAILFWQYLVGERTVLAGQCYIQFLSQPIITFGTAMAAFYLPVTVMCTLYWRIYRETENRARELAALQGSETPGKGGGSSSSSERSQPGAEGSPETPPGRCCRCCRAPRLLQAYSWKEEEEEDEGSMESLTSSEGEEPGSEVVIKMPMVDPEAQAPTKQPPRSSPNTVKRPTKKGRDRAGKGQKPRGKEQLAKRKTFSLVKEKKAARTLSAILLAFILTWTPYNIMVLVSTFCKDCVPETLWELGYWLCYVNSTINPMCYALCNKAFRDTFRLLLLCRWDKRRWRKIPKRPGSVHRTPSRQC
smiles,measurement,setting,value
O=C(c1ccc(O)c(O)c1)c1ccc(O)cc1O,Potency,[1],inactive
same,Potency,[2],inactive
same,Potency,[3],inactive
same,Potency,[4],inactive
same,Potency,[5],inactive
same,Potency,[6],inactive
same,Potency,[7],inactive
same,Potency,[8],inactive
same,Potency,[9],47.1 µM (active)
same,Potency,[10],inactive
same,Potency,[11],inactive
same,Potency,[12],inactive
Cc1ccc(C(=O)O)cc1[N+](=O)[O-],Potency,[1],inactive
same,Potency,[2],inactive
same,Potency,[3],inactive
same,Potency,[4],inactive
same,Potency,[5],inactive
same,Potency,[6],inactive
same,Potency,[7],inactive
same,Potency,[8],inactive
same,Potency,[9],inactive
same,Potency,[10],inactive
same,Potency,[13],inactive
same,Potency,[14],inactive
same,Potency,[15],inactive
same,Potency,[12],inactive
same,Potency,[16],inactive
same,Potency,[17],inactive
BrCc1cccc(Oc2ccccc2)c1,Potency,[1],inactive
same,Potency,[2],inactive
same,Potency,[3],inactive
same,Potency,[4],inactive
same,Potency,[5],inactive
same,Potency,[6],inactive
same,Potency,[7],inactive
same,Potency,[8],inactive
same,Potency,[9],inactive
same,Potency,[10],inactive
same,Potency,[11],inactive
same,Potency,[13],inactive
same,Potency,[15],inactive
same,Potency,[16],inactive
same,Potency,[17],inactive
C[C@@H]1CN(c2c(F)c(F)c3c(=O)c(C(=O)O)cn(C4CC4)c3c2F)C[C@H](C)N1,"activity change, negative = cytotoxicity",[1],-4.39% [at 19 µM]
same,"activity, positive = activation",[2],2.76% [at 19 µM]
same,activity change,[3],"0.18% [at 11.8 µM, stronger effect = higher value]"
same,activation,[4],-0.0587% [at 15.8 µM]
same,activation,[5],-1.01% [at 11.8 µM]
same,"activity change, negative = cytotoxicity",[6],0.644% [at 13.5 µM]
same,"activity change, negative = cytotoxicity",[7],9.6% [at 13.5 µM]
same,"activity change, negative = cytotoxicity",[8],-8.27% [at 13.5 µM]
same,"activity, negative = inhibition",[9],0.835% [at 12.7 µM]
same,activation,[10],-2.83% [at 15.9 µM]
same,"activity, negative = inhibition",[11],7.07% [at 12.6 µM]
same,activation,[14],-2.17% [at 19 µM]
same,"activity change, negative = inhibition",[12],-4.7% [at 19 µM]
same,activation,[16],18.6% [at 19 µM]
same,"activity change, negative = inhibition",[17],-0.82% [at 18.9 µM]
NCCCCCCNCCCCCCN,Potency,[1],inactive
same,Potency,[2],inactive
same,Potency,[3],inactive
same,Potency,[4],inactive
same,Potency,[5],inactive
same,Potency,[6],inactive
same,Potency,[7],inactive
same,Potency,[8],inactive
same,Potency,[9],inactive
same,Potency,[10],inactive
same,Potency,[13],inactive
same,Potency,[14],inactive
same,Potency,[15],inactive
same,Potency,[12],inactive
same,Potency,[16],inactive
same,Potency,[17],inactive
Nc1ccc(/C=C/c2ccc(N)cc2S(=O)(=O)O)c(S(=O)(=O)O)c1,"activity change, negative = cytotoxicity",[1],-4.83% [at 0.349 µM]
same,"activity, positive = activation",[2],-0.938% [at 0.349 µM]
same,activity change,[3],"-1.31% [at 0.217 µM, stronger effect = higher value]"
same,activation,[4],-0.667% [at 0.29 µM]
same,activation,[5],-1.11% [at 0.217 µM]
same,"activity change, negative = cytotoxicity",[6],-0.304% [at 0.249 µM]
same,"activity change, negative = cytotoxicity",[7],0.884% [at 0.249 µM]
same,"activity change, negative = cytotoxicity",[8],-1.67% [at 0.249 µM]
same,"activity, negative = inhibition",[9],63.5% [at 0.233 µM]
same,activation,[10],1.96% [at 0.292 µM]
same,activation,[13],0.145% [at 0.29 µM]
same,activation,[14],-0.633% [at 0.349 µM]
same,"activity change, negative = inhibition",[15],-10.6% [at 0.349 µM]
same,"activity change, negative = inhibition",[12],-6.48% [at 0.349 µM]
same,activation,[18],-7.68% [at 0.349 µM]
same,activation,[16],-13.5% [at 0.349 µM]
same,"activity change, negative = inhibition",[17],6.36% [at 0.348 µM]
N#CSCSc1nc2ccccc2s1,Potency,[1],13.7 µM (active)
same,Potency,[2],9.69 µM (active)
same,Potency,[3],inactive
same,Potency,[4],inactive
same,Potency,[5],inactive
same,Potency,[6],inactive
same,Potency,[7],inactive
same,Potency,[8],inactive
same,Potency,[9],inactive
same,Potency,[10],inactive
same,Potency,[11],inactive
same,Potency,[13],inactive
same,Potency,[12],inactive
same,Potency,[16],inactive
same,Potency,[17],54.5 µM (active)
